Test results from PubChem BioAssay AID1159580 (chemical genetic matrix, 2015).
Hit rate of the full screen: of about 5,500 compounds, about 2,000 (36%) were called active. Not shown: some 18% with an inconclusive outcome. No stated cut-off is given here; in the data, active means normalized growth mostly below about 0.91 (no sharp cut-off); inconclusive means no clear call, values can overlap the other calls; inactive means mostly above about 0.92. The list shows a part of the results.

Assay: chemical genetic growth profiling, strain panel (AID 1159580);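 further: tested at 20 µM; growth read once vehicle control cultures reached saturation at 30 °C; 1 = growth at the plate median or of vehicle wells; lower values mean less growth of the strain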
Settings: growth OD

Measured: normalized growth

NCC1CCC(C(=O)O)CC1 (stereo not drawn)
inactive: S. cerevisiae deletion strains, locus YKL009W, strain mrt4, hits give low values 0.97 | S. cerevisiae deletion strains, locus YKL068W, hits give low values 0.984 | S. cerevisiae deletion strains, locus YKL085W, strain MDH1 (second series), hits give low values 0.985 | S. cerevisiae deletion strains, locus YKL085W, strain MDH1, hits give low values 0.985 | S. cerevisiae deletion strains, locus YKL160W, strain elf1, hits give low values 0.997 | S. cerevisiae deletion strains, locus YKL190W, strain CNB1, hits give low values 0.995 | S. cerevisiae deletion strains, locus YKR001C, strain vps1, hits give low values 1.01 | S. cerevisiae deletion strains, locus YKR026C, strain gcn3, hits give low values 0.993 | S. cerevisiae deletion strains, locus YKR091W, strain srl3, hits give low values 0.997 | S. cerevisiae deletion strains, locus YLL001W, strain dnm1, hits give low values 0.998 | S. cerevisiae deletion strains, locus YLL026W, hits give low values 0.996 | S. cerevisiae deletion strains, locus YLL041C, strain sdh2, hits give low values 0.996 | S. cerevisiae deletion strains, locus YLR027C, strain aat2, hits give low values 0.989 | S. cerevisiae deletion strains, locus YLR039C, strain RIC1, hits give low values 0.975 | S. cerevisiae deletion strains, locus YLR058C, strain SHM2, hits give low values 1 | S. cerevisiae deletion strains, locus YLR102C, strain apc9, hits give low values 0.989 | S. cerevisiae deletion strains, locus YLR113W, strain HOG1, hits give low values 1 | S. cerevisiae deletion strains, locus YLR221C, strain rsa3, hits give low values 0.984 | S. cerevisiae deletion strains, locus YLR258W, strain gsy2, hits give low values 0.999 | S. cerevisiae deletion strains, locus YLR262C, strain YPT6 (second series), hits give low values 0.984 | S. cerevisiae deletion strains, locus YLR262C, strain YPT6, hits give low values 0.953 | S. cerevisiae deletion strains, locus YLR268W, strain sec22, hits give low values 0.991 | S. cerevisiae deletion strains, locus YLR320W, strain mms22, hits give low values 0.992 | S. cerevisiae deletion strains, locus YLR330W, strain CHS5, hits give low values 0.991 | S. cerevisiae deletion strains, locus YLR342W, strain FKS1 (second series), hits give low values 0.986 | S. cerevisiae deletion strains, locus YLR342W, strain FKS1, hits give low values 0.998 | S. cerevisiae deletion strains, locus YLR357W, strain rsc2, hits give low values 0.996 | S. cerevisiae deletion strains, locus YLR370C, strain arc18, hits give low values 0.996 | S. cerevisiae deletion strains, locus YLR371W, strain rom2, hits give low values 1 | S. cerevisiae deletion strains, locus YLR384C, strain iki3, hits give low values 0.999 | S. cerevisiae deletion strains, locus YLR418C, strain cdc73, hits give low values 0.97 | S. cerevisiae deletion strains, locus YML016C, strain PPZ1, hits give low values 0.999 | S. cerevisiae deletion strains, locus YML032C, strain rad52, hits give low values 1.01 | S. cerevisiae deletion strains, locus YML120C, strain ndi1, hits give low values 0.974 | S. cerevisiae deletion strains, locus YML124C, strain tub3, hits give low values 0.998 | S. cerevisiae deletion strains, locus YMR058W, strain fet3, hits give low values 0.988 | S. cerevisiae deletion strains, locus YMR078C, strain ctf18, hits give low values 0.98 | S. cerevisiae deletion strains, locus YMR125W, strain sto1, hits give low values 0.999 | S. cerevisiae deletion strains, locus YMR129W, hits give low values 0.999 | S. cerevisiae deletion strains, locus YMR205C, strain PFK2, hits give low values 0.989 | S. cerevisiae deletion strains, locus YMR223W, strain ubp8, hits give low values 0.987 | S. cerevisiae deletion strains, locus YMR231W, strain pep5, hits give low values 0.999 | S. cerevisiae deletion strains, locus YMR307W, strain GAS1, hits give low values 1.01 | S. cerevisiae deletion strains, locus YNL067W, strain RPL9B, hits give low values 1.03 | S. cerevisiae deletion strains, locus YNL071W, strain lat1, hits give low values 0.989 | S. cerevisiae deletion strains, locus YNL153C, strain GIM3, hits give low values 1.06 | S. cerevisiae deletion strains, locus YNL183C, strain NPR1, hits give low values 0.946 | S. cerevisiae deletion strains, locus YNL209W, strain ssb2, hits give low values 1.02 | S. cerevisiae deletion strains, locus YNL233W, strain BNI4, hits give low values 1.03 | S. cerevisiae deletion strains, locus YNL248C, strain rpa49, hits give low values 0.988 | S. cerevisiae deletion strains, locus YNL250W, strain rad50, hits give low values 0.979 | S. cerevisiae deletion strains, locus YNL271C, strain bni1, hits give low values 0.978 | S. cerevisiae deletion strains, locus YNL298W, strain CLA4, hits give low values 0.987 | S. cerevisiae deletion strains, locus YNL307C, strain MCK1, hits give low values 0.999 | S. cerevisiae deletion strains, locus YNL322C, strain KRE1 (second series), hits give low values 0.992 | S. cerevisiae deletion strains, locus YNL322C, strain KRE1, hits give low values 0.991 | S. cerevisiae deletion strains, locus YNR049C, strain mso1, hits give low values 0.991 | S. cerevisiae deletion strains, locus YNR052C, strain pop2, hits give low values 0.985 | S. cerevisiae deletion strains, locus YOL006C, strain TOP1, hits give low values 1.1 | S. cerevisiae deletion strains, locus YOL012C, strain htz1 0.934 | S. cerevisiae deletion strains, locus YOL147C, strain pex11, hits give low values 0.99 | S. cerevisiae deletion strains, locus YOR001W, strain rrp6, hits give low values 0.998 | S. cerevisiae deletion strains, locus YOR061W, strain CKA2, hits give low values 1 | S. cerevisiae deletion strains, locus YOR069W, strain VPS5, hits give low values 0.986 | S. cerevisiae deletion strains, locus YOR070C, strain gyp1, hits give low values 0.993 | S. cerevisiae deletion strains, locus YOR080W, strain dia2, hits give low values 0.987 | S. cerevisiae deletion strains, locus YOR083W, strain WHI5, hits give low values 1 | S. cerevisiae deletion strains, locus YOR106W, strain vam3, hits give low values 1.01 | S. cerevisiae deletion strains, locus YOR136W, strain idh2, hits give low values 0.991 | S. cerevisiae deletion strains, locus YOR144C, strain elg1, hits give low values 1 | S. cerevisiae deletion strains, locus YOR184W, strain ser1, hits give low values 0.981 | S. cerevisiae deletion strains, locus YOR231W, strain MKK1, hits give low values 1.05 | S. cerevisiae deletion strains, locus YOR265W, strain rbl2, hits give low values 0.994 | S. cerevisiae deletion strains, locus YOR270C, strain vph1, hits give low values 0.987 | S. cerevisiae deletion strains, locus YOR290C, strain snf2, hits give low values 1.01 | S. cerevisiae deletion strains, locus YOR316C, strain cot1, hits give low values 0.992 | S. cerevisiae deletion strains, locus YPL051W, strain arl3, hits give low values 0.993 | S. cerevisiae deletion strains, locus YPL078C, strain atp4, hits give low values 0.993 | S. cerevisiae deletion strains, locus YPL106C, strain sse1, hits give low values 0.967 | S. cerevisiae deletion strains, locus YPL240C, strain hsp82, hits give low values 0.989 | S. cerevisiae deletion strains, locus YPL241C, strain CIN2, hits give low values 0.996 | S. cerevisiae deletion strains, locus YPL256C, strain CLN2, hits give low values 1.02 | S. cerevisiae deletion strains, locus YPR119W, strain clb2, hits give low values 0.994 | S. cerevisiae deletion strains, locus YPR141C, strain kar3, hits give low values 0.998 | S. cerevisiae deletion strains, locus YPR163C, strain tif3, hits give low values 0.992 | S. cerevisiae deletion strains, locus YPR167C, strain met16, hits give low values 0.989 | S. cerevisiae deletion strains, strain wtn01, hits give low values 0.979 | S. cerevisiae strains, strain wild type, hits give low values 0.995
